Assay outcomes (PubChem)
The list is not random: actives were taken first. Their share in the collection is about 3.5%.
BoNT A protease: inhibitors of Botulinum neurotoxin A light chain protease; inhibition, % at 10 µM; multiplex microsphere protease substrate cleavage, flow cytometry; 360,000 tested, 0.17% active; note: plate controls were buffer without enzyme for full effect and enzyme alone for no effect
Anthrax LF inh2: anthrax lethal factor protease inhibition; P15917; 360,000 tested, 0.12% active; multiplex microsphere protease cleavage assay, LF; AID 588501; inhibition, % at 10 µM; note: plate controls were buffer without enzyme for full effect and enzyme alone for no effect
BoNT-F LC inh: inhibitors of Botulinum neurotoxin F light chain protease | Multiplex microsphere protease cleavage assay, flow cytometry | inhibition, % at 10 µM | 360,000 tested, 0.22% active; in the data active = inhibition above about 35%, passing the limit was not always enough; inconclusive = no clear call, values can overlap the other calls; note: plate controls were buffer without enzyme for full effect and enzyme alone for no effect
Autofluor counter: counter-screen for toxin protease inhibitors: compound fluorescence | compound autofluorescence counterscreen, microsphere flow cytometry; stronger effect = higher value | fluorescence intensity (test concentration not listed) | 360,000 tested, 3.1% active | AID 624483; in the data active = fluorescence intensity above about 16000; inconclusive = no clear call, values can overlap the other calls
Active calls of the source: *; ? = inconclusive. Cut-off read from the data, not from the text of the source, unless noted: active = inhibition above about 30%; inconclusive = no clear call, values can overlap the other calls; inactive = below that.

SMILES	BoNT A protease	Anthrax LF inh2	BoNT-F LC inh	Autofluor counter
COCCNC(=O)CSc1nc2ccccc2c(=O)n1-c1cccc(OC)c1	-4	0	-6	21564*
CCCCNC(=O)C1(C)CCN1C(=O)c1ccc2ccccc2n1 (stereo not drawn)	0	1	-9	3571
CCCCOc1ccc(C(=O)N2CCCC2)cc1	?	0	-1	16482*
O=C(NC1CCCCC1)C1CN(S(=O)(=O)c2ccccc2)CCN1S(=O)(=O)c1ccccc1 (stereo not drawn)	-2	-2	-5	24405*
CCCS(=O)(=O)NC(=O)C1(C)CCCN(C(=O)/C=C/c2ccccc2)C1 (stereo not drawn)	0	-4	-7	3020
Cn1c(=O)c(C(=O)c2ccccc2)nc2ccccc21	1	0	-6	2379
O=C(Cc1ccc(-c2ccccc2)cc1)NCc1ccccc1	2	1	11	9994
Cn1c(=O)c2c(nc(NCc3ccco3)n2Cc2ccc(Cl)cc2Cl)n(C)c1=O	-4	-4	-7	24075*
Cc1sc2ncn(CC(=O)NCCCC(=O)N3CCCCC3)c(=O)c2c1C	0	2	1	6046
C[C@@H]1CN([C@H](C)CO)C(=O)CCCn2cc(nn2)CO[C@H]1CN(C)C(=O)Cc1ccccc1	0	0	2	3712
COc1cccc(N2CCN(Cc3cccnc3)CC2)c1	0	-4	-4	20710*
COc1ccc2nc(NC(=O)C3CC(=O)N(c4ccccc4)C3)sc2c1 (stereo not drawn)	-2	0	-29	3885
OCc1ccccc1NC(=S)Nc1cccnc1	-7	-3	-8	25402*
Cc1ccccc1NC(=O)Cc1nnc(SCC(=O)c2ccc(Br)cc2)n1C	?	-3	7	18692*
COC(=O)c1ccc(OCC(=O)Nc2nn(-c3ccccc3)nc2C(N)=O)cc1	?	0	-4	22226*
CC(C)Oc1ccc(S(=O)(=O)N2CCOCC2)cc1NC(=O)Cc1cccs1	-180	-40	?	?
O/N=C/c1ccc(-c2cc(Cl)ccc2Cl)o1	0	2	1	2532
Cc1[nH]c(=O)c(C#N)c2c1CCCC2	4	-2	4	22068*
CCCCc1nnc(NC(=O)C(C)Sc2nc(N)cc(=O)[nH]2)s1 (stereo not drawn)	5	4	6	21210*
Cc1cc2ncn(/N=C/c3ccc4c(c3)OCO4)c2cc1C	0	-2	-1	4766
COc1ccccc1N1CCN(C(=O)CSc2nc(C)c(C)c(=O)[nH]2)CC1	-1	1	-4	4485
Cc1ccc(S(=O)(=O)N2CCOCC2)cc1NC(=O)COC(=O)c1cccnc1Cl	-1	-4	-5	4448
COc1ccc(NC(=O)C(CC(=O)O)Cc2ccc(Br)cc2)cc1 (stereo not drawn)	-3	16	?	3959
COc1cccc(CN2CCN(Cc3cccc(F)c3)CC2)c1	-2	3	24	3451
O=C(Nn1c(O)c(C=C2N=c3ccccc3=N2)sc1=S)c1ccccc1	108*	78*	65*	7668
SMILES	BoNT A protease	Anthrax LF inh2	BoNT-F LC inh	Autofluor counter
CNC(=O)C1=NCCCc2cc(OC)c(OC)cc21	?	0	-1	20275*
O=S(=O)(N1CCOCC1)N1CCOCC1	-1	-8	-4	3550
O=C(Nc1nncs1)c1cccc(S(=O)(=O)N2CCOCC2)c1	1	0	0	16353*
O=C(c1ccc2c(c1)OCCCO2)c1cccs1	?	-1	-4	22559*
CCC(C)(C)n1nnnc1C(C(C)C)N(Cc1cccnc1)Cc1ccco1 (stereo not drawn)	0	-8	0	3446
Cc1ccc(C(=O)Nn2c(N)c(S(=O)(=O)c3ccc(C)cc3)c3nc4ccccc4nc32)cc1	1	?	4	7509
COCCNC(=O)Cn1nc(-c2ccccc2OC)ccc1=O	2	-3	0	22415*
COc1ccc(NC(=O)C2CC(c3ccc(OC)c(OC)c3)=NO2)cc1OC (stereo not drawn)	1	-8	-22	10820
CCN(C(=O)Cc1c(C(=O)O)n(C)c2ccccc12)c1ccc(F)cc1	-1	-11	4	4551
COc1ccccc1CN1C(=O)CN(C2CCCCCC2)C(=O)C1c1ccc(F)cc1 (stereo not drawn)	1	-1	5	10613
N#Cc1ccc(OCC(O)CN2CCN(c3ncc(C(F)(F)F)cc3Cl)CC2)cc1 (stereo not drawn)	0	0	3	5271
COc1ccc(-c2c(NC(=O)CC(C)C)n(C)c3ccccc3c2=O)cc1OC	0	33*	-10	3179
CCc1nnc(NC(=O)C2CCCN(c3nc4ccccc4s3)C2)s1 (stereo not drawn)	0	1	-1	19697*
CN(Cc1ccccc1)C(=O)CCS(=O)(=O)c1ccc2c(c1)NC(=O)CS2	2	-1	7	5683
COCCN1CCC(CNCc2cn(-c3cc(C)ccc3C)nc2-c2ccccc2)C1 (stereo not drawn)	-1	-3	-19	3858
COC(=O)C1(C)NC(c2ccc(OC)cc2)C2C(=O)N(c3ccccc3)C(=O)C21 (stereo not drawn)	-2	5	20	3375
CCOC(=O)c1cc(OC(=O)c2ccccc2)n(-c2ccccc2)n1	-1	0	-1	23849*
O=C(NCC1CCCN(Cc2ccccc2F)C1)c1cccc(C(F)(F)F)c1 (stereo not drawn)	0	0	1	2752
CCC(C)NCCOCCOc1ccc(Cl)cc1Br (stereo not drawn)	5	-7	35*	4372
O=C(Nn1cnnc1)c1cc2cc(Br)ccc2oc1=O	-1	-3	-3	23909*
O=C(CCc1ccccc1)N=C1SC2CS(=O)(=O)CC2N1c1ccccc1F (stereo not drawn)	0	-5	-3	5830
CC(O)c1cccc(NC2=CC(=O)CC(C)(C)C2)c1 (stereo not drawn)	2	-4	1	22635*
CCOC(=O)N1CCN(C(=O)CCc2c(C)nc3nc(C)nn3c2C)CC1	0	-2	-4	8151
CN(C)C(=O)C(OC(=O)c1ccc2ccccc2n1)c1ccccc1 (stereo not drawn)	1	-1	4	5422
O=C(CCc1ccccc1)NNC(=O)COc1ccccc1	?	-2	-4	24872*
SMILES	BoNT A protease	Anthrax LF inh2	BoNT-F LC inh	Autofluor counter
COC(=O)c1cc(-c2ccc(Cl)cc2Cl)n[nH]1	-1	-2	-1	2670
O=C(Nc1ccccc1)Nc1ccccc1-n1ccnc1	0	-2	-3	2059
CC(C)c1ccc(NC(=O)Nc2nc(C(N)c3ccccc3)cs2)cc1 (stereo not drawn)	0	-10	-19	2782
Oc1ccc(Cl)cc1CNc1ccc(Br)cn1	-3	-7	-5	23615*
CCCC(=O)Nc1c2c(nn1-c1ccc(OC)cc1)CS(=O)(=O)C2	0	-2	1	19921*
CCCN(CCC)C(=O)CC(c1ccccc1)c1ccc(C)cc1O (stereo not drawn)	1	-1	2	22025*
COc1ccc(OC)c(N=C2C(=O)Nc3ccccc32)c1	?	-8	-4	21377*
CCOC(=O)c1c(-c2cccs2)csc1NC(=O)COC(=O)c1c(C)noc1C	0	-4	-3	16276*
